# Assay outcomes from PubChem BioAssay.
# TWEAK Fn14 block: TWEAK-Fn14 signaling inhibition; inhibition, % at 10 µM; 2% of 360,000 active; TWEAK-stimulated Fn14 reporter cells, luciferase luminescence, 8 h; in the data active = inhibition above about 50%
# KKLEB cytotox: CF airway cell cytotoxicity counter-screen; KKLEB CF airway cells viability, ATPlite luminescence, overnight; active compounds read low; cells stimulated with P. aeruginosa culture filtrate; activity change (cytotoxicity), % at 5 µM; 0.36% of 360,000 active;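 active = corrected activity change at or below -50% at 5 µM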
# HIF-2a block: inhibitors of HIF-2a | AID 624352 | inhibition, % at 18.8 µM | 0.72% of 360,000 active | 786-0 RCC cells HIF-2a reporter, luciferase luminescence, overnight;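 active = inhibition of the luminescence signal of 40% or more relative to plate controls, in a single-dose primary screen at 18.75 µM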
# CF NFkB inh: cystic fibrosis NF-kB activation inhibition; KKLEB NF-kB-GFP reporter, PAF-induced, GFP fluorescence overnight; inhibition, % at 5 µM; 0.86% of 360,000 active; AID 588850;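 active = at least 50% inhibition at 5 µM, scaled per plate between neutral and stimulator controls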;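 also: PAF is a Pseudomonas aeruginosa culture filtrate used as stimulus; plate controls were PAF-stimulated DMSO wells for no effect and unstimulated DMSO wells for full effect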
# Peg3 prom inh: inhibitors of Peg3 promoter; HeLa PEG-Prom luciferase reporter, luminescence, overnight; inhibition, % at 20 µM; 1.7% of 360,000 active;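 active = inhibition of at least 50% at 20 µM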
# TROY NFkB inh: inhibitors of TROY-dependent NF-kB signaling. Q293 LMP1-TROYcd NF-kB luciferase reporter, 4 h. inhibition, % at 10 µM. 0.98% of 360,000 active. AID 1347056;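 active = compounds whose plate-normalised and pattern-corrected inhibition of the luciferase reporter signal at the single screening dose is 50% or more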
# An asterisk follows results filed as active; / = no result shown. In the library only some 4% were active in any assay of this set; here they are far more common.
SMILES,TWEAK Fn14 block,KKLEB cytotox,HIF-2a block,CF NFkB inh,Peg3 prom inh,TROY NFkB inh
O=C(NCc1ccccc1F)C1CCN(C(=O)Nc2ccc(F)cc2)CC1,99*,1,16,-4,2,-17
O=C(Cn1c(COc2ccccc2)nc2ccccc21)Nc1cc(Cl)ccc1Cl,-18,-46,8,41,54*,-20
N#Cc1ccc(C(=O)Nc2nc3ccccc3[nH]2)cc1,28,1,-187,14,-279,5
CC12CCC(O)CC1=CCC1C2CCC2(C)C(c3ccn[nH]3)CCC12 (stereo not drawn),16,-3,0,-5,46,48
CC1CCCN(C(=O)CCNS(=O)(=O)c2ccc3c(c2)oc(=O)n3C)C1 (stereo not drawn),2,10,1,10,11,-15
CCOC(=O)C1CCCN(C(=O)c2ccc(OC(C)=O)cc2)C1 (stereo not drawn),5,6,3,-2,9,12
Cc1ccc(C(=O)N2CCC3(CC2)NCCc2[nH]cnc23)cc1C,1,11,9,11,1,-6
O=C1c2cccnc2C(=O)N1Cc1ccc(F)cc1S(=O)(=O)NCc1ccco1,28,5,-3,-8,13,-17
O=C(C/C=N/OCc1c(Cl)cccc1Cl)c1cnc(-c2ccccc2)s1,-16,1,-38,-2,-12,54*
COc1cccc(-c2csc(N3CCN(C(=O)Nc4ccccc4Cl)CC3)n2)c1,-7,-14,-62,8,-17,13
Cc1ccc(-c2cnn(-c3ccccc3)c2N)cc1,20,-30,-172,-2,-219,-24
Fc1ccc(Nc2nc(NCc3ccco3)c3ccccc3n2)cc1,62*,-50,-164,45,-27,46
O=C(CCN1C(=O)S/C(=C\C=C\c2ccccc2)C1=O)Nc1ccc(O)cc1,58*,2,-267,-120,6,-6
OCCCNc1ncnc2c1cnn2-c1ccc(Cl)cc1,68*,-11,-127,-3,-88,15
CN(C)c1ccc(C=c2c3ccccc3n3c2cc(-c2ccc(Cl)cc2)[n+]3C)cc1,54*,-2,-56,-112,61*,62*
O=C(COc1cccc(NC(=O)c2cccc([N+](=O)[O-])c2)c1)c1ccc(Br)cc1,71*,2,1,4,50*,39
CC1(C)CC(=O)C2=C(C1)N=C1c3ccccc3C(=O)C1C2c1ccc(Cl)cc1 (stereo not drawn),66*,4,47*,35,58*,26
Oc1cccc2cc(Nc3ccccc3)cnc12,100*,-3,-76,34,-35,14
CC(C)=CCC/C(C)=C/CNC(=O)CC1C[C@H](C(=O)N2CCOCC2)[C@@]2(C)c3[nH]c4ccccc4c3CCN2C1=O (stereo partly drawn),21,4,16,-1,17,20
CCC(CO)[n+]1c(C)cc(/C=C2\Sc3ccccc3N2Cc2ccccc2)cc1C (stereo not drawn),-3,-6,-11,10,62*,-47
Cc1cccc(S(=O)(=O)NC(=O)C2(C)CCN2C(=O)C2(c3ccc(Cl)cc3)CCC2)c1 (stereo not drawn),2,7,6,-18,-5,18
COc1ccccc1C(c1nnnn1CCc1ccccc1)N1CCN(c2ccccc2)CC1 (stereo not drawn),14,4,17,17,22,17
C[C@H](CO)N1C[C@H](C)[C@@H](CN(C)CC2CC2)OCc2cnnn2CCCC1=O,-1,-7,0,4,-6,-5
CC(=O)c1ccc(OCC(O)CN2CCN(CCN3C(=O)c4cccc5cccc(c45)C3=O)CC2)cc1 (stereo not drawn),-56,-2,12,-27,50*,8
COc1ccc(CNC(=O)Nc2nc(C(N)CCc3ccccc3)cs2)cc1 (stereo not drawn),-12,-6,13,8,88*,11
SMILES,TWEAK Fn14 block,KKLEB cytotox,HIF-2a block,CF NFkB inh,Peg3 prom inh,TROY NFkB inh
O=C(Oc1ccc(N(C(=O)c2ccncc2)S(=O)(=O)c2ccc(Cl)cc2)cc1)c1ccncc1,24,14,9,1,6,36
Cc1c(N=Cc2nc3ccccc3n2C)c(=O)n(-c2ccccc2)n1C,62*,1,-10,10,-65,64*
COC(=O)c1sccc1NC(=O)CSc1ccccc1NS(=O)(=O)c1ccc(Br)cc1,53*,0,22,19,40,52*
COc1ccc(CCNS(=O)(=O)c2ccc(-n3cnnn3)cc2)cc1OC,-10,-3,16,12,9,14
COc1ccc(C)cc1NS(=O)(=O)c1ccc(NC(=O)CN(c2cc([N+](=O)[O-])ccc2C)S(C)(=O)=O)cc1,23,-1,18,-12,64*,17
O=C(NCc1cn2ccsc2n1)c1cccc(C(F)(F)F)c1,-3,-2,17,5,4,13
N/C(=N\OC(=O)c1ccccc1Cl)c1cccc([N+](=O)[O-])c1,20,-1,-240,-20,-285,6
CC(=O)N1CCOc2ccc(S(=O)(=O)Nc3ccc(Cl)cn3)cc21,1,-3,10,-21,17,54*
Cn1c(=S)oc2ccccc21,8,12,16,-17,6,-8
Cc1cccc(C)c1C(O)c1ncc(-c2cccc(F)c2)[nH]1 (stereo not drawn),1,-12,5,23,-1,-9
Cc1nc(NC(=O)c2ccccc2)sc1-c1csc(NCCc2ccccc2)n1,54*,1,-71,-6,-26,-38
O=C(Nc1sc2c(c1C(=O)O)CCCCC2)c1ccccc1,64*,8,-247,9,-215,37
CCN1/C(=C\C(=S)Nc2ccccc2)Sc2ccccc21,18,-10,-196,12,-303,11
Cc1ccccc1N1CC(C(=O)Nc2ccncc2)CC1=O (stereo not drawn),-2,0,-2,10,-7,-8
C=CCOn1c(=O)c(C)[n+]([O-])c2ccccc21,-14,-2,18,5,-2,6
O=C(CCc1ccc(Oc2cc([N+](=O)[O-])cc([N+](=O)[O-])c2)cc1)Nc1cccc(Cl)c1,59*,-5,9,18,26,29
COc1ccc(CNC(=O)C2(C)Cc3c(-c4ccc(N(C)C)cc4)ccnc3O2)cc1OC (stereo not drawn),6,-11,1,-10,4,3
CC1=NN(S(=O)(=O)c2ccc(Cl)cc2Cl)C(=O)c2ccccc2O1,68*,-4,13,1,7,1
O=C1/C(=C/c2cccnc2)SC(=S)N1c1ccc(F)cc1,24,3,-9,-16,1,-13
O=[N+]([O-])c1cc(S(=O)(=O)Oc2ccccc2)ccc1Cl,38,-72*,88*,88*,107*,5
